# Source: PubChem BioAssay (NCATS)
# Inconclusive results are not listed. Where a call stands in place of a potency, no number is given. Activity calls are given as the source filed them. Unless noted, the call rests on the fitted dose curve.
# Assays:
# [1] = Natriuretic polypeptide receptor (hNpr1) antagonism - Pilot counterscreen GloSensor control cell line (AID 1347045); conditions: HEK293 cGMP GloSensor cells, SNP-stimulated luminescence, 20 min; series mostly up to 38.3 µM; further: potency means the concentration at half of the fitted maximal effect
# Outline: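 The SNP-driven cGMP luminescence signal (50 uM, 20 min, room temperature) was measured in GloSensor HEK293 control cells. Compounds were tested as a LOPAC titration series and preincubated for 30-50 min.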
# [2] = target: Atrial natriuretic peptide receptor 2 (Homo sapiens) (UniProt P20594); experiment: Natriuretic polypeptide receptor (hNpr2) antagonism - Pilot subtype selectivity assay (AID 1347050); conditions: NPR2-expressing cells, cGMP antagonist-mode read-out; series mostly up to 38.3 µM; further: potency means the concentration at half of the fitted maximal effect
# Atrial natriuretic peptide receptor 2 (Homo sapiens), sequence (P20594 whole entry, looked up): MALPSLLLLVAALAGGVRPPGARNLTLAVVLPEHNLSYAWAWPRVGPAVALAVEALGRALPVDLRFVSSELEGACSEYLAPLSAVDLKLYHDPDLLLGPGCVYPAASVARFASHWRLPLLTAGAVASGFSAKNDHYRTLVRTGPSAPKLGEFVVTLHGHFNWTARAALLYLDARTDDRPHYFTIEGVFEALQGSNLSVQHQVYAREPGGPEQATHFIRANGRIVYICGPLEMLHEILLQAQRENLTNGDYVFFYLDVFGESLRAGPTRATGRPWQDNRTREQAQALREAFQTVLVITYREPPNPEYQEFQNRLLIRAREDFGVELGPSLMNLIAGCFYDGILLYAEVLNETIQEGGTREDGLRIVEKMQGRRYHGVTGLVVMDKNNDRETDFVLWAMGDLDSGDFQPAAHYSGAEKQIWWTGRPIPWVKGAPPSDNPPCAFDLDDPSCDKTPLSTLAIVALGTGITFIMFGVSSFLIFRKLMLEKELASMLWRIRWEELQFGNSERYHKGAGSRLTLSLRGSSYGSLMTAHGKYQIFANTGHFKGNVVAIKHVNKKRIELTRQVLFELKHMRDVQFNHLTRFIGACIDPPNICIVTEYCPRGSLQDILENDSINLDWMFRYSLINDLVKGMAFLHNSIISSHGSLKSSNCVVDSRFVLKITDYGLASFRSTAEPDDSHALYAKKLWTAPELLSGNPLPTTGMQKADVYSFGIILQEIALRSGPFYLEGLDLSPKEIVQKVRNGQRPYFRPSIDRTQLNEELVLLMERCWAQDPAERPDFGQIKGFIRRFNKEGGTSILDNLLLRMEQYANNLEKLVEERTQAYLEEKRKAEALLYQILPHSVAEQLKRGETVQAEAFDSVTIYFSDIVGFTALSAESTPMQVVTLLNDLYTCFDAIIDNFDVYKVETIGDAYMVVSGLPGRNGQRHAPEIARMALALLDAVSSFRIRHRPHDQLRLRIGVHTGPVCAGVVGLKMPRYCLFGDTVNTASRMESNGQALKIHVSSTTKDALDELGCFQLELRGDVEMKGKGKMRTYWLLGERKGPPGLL
# Outline: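 Luminescence from a genetically encoded cGMP luciferase biosensor in hNpr2-expressing HEK293 cells is read before and 20 min after adding 1 nM hNppC. Test compounds, in interplate 1:5 titrations, are added 30-50 min ahead of the agonist.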
# [3] = target: Tyrosine-protein phosphatase non-receptor type substrate 1 (Homo sapiens) + Leukocyte surface antigen CD47 (Homo sapiens) (UniProt P78324+Q08722); experiment: CD47-SIRPalpha protein protein interaction - LANCE assay qHTS validation (AID 1347057; active means well fitted curve in the direction sought with a large enough effect in the signal ratio, with a control signal flat, not every such curve was filed as active; the % refers to the signal ratio); conditions: Recombinant CD47-His / biotin-SIRPalpha, TR-FRET ratio; series mostly up to 38.3 µM
# Tyrosine-protein phosphatase non-receptor type substrate 1 (Homo sapiens) + Leukocyte surface antigen CD47 (Homo sapiens), sequence (P78324 whole entry, looked up, the tested form may be a part): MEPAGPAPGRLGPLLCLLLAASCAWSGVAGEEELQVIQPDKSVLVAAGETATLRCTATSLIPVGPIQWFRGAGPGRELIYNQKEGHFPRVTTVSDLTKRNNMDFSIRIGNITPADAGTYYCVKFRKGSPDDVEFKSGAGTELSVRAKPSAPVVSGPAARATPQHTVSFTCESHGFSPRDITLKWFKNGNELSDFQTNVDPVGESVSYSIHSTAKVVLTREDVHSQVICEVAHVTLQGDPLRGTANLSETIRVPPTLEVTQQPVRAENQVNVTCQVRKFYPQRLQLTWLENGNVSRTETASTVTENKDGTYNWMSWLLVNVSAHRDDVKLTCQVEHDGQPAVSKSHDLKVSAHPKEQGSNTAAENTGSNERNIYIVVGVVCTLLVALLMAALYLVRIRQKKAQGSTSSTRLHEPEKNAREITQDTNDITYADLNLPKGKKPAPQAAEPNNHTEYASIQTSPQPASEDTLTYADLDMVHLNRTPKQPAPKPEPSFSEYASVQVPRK
# Tyrosine-protein phosphatase non-receptor type substrate 1 (Homo sapiens) + Leukocyte surface antigen CD47 (Homo sapiens), sequence (Q08722 whole entry, looked up, the tested form may be a part): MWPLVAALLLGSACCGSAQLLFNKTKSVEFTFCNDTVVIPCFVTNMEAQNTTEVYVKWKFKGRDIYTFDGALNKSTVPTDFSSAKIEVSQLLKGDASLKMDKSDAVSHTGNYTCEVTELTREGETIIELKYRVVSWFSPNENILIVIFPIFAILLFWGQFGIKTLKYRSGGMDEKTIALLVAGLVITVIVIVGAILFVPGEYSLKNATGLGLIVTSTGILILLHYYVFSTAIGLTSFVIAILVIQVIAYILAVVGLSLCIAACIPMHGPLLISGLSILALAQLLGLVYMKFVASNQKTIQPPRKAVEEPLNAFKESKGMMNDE
# Outline: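 Inhibition of soluble CD47/SIRPalpha ectodomain association by titrated compounds, measured as 665/615 nm time-resolved FRET ratio after sequential 30 min room-temperature incubations.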
# [4] = NS1 protein of Zika virus - qHTS assay to identify small molecule inhibitors in human HEK 293 cells (AID 1347053; active means well fitted inhibition curve with a large enough effect; further: nearly all actives have a fitted effect of over 55% in size); conditions: HEK293 ZIKV MR766 infection, NS1 TR-FRET, 24 h; series mostly up to 46.1 µM
# Outline: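 TR-FRET signal from two anti-ZIKV NS1 antibodies quantified NS1 in HEK 293 cells 24 h after MR766 infection at MOI = 0.5; compounds were added 1 h before virus. Uninfected cells and infected cells defined the NS1 normalization range.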
# [5] = target: Atrial natriuretic peptide receptor 1 (Homo sapiens) (UniProt P16066); experiment: Natriuretic polypeptide receptor (hNpr1) antagonism - Pilot screen (AID 1347049); conditions: hNpr1 cells, antagonist mode cGMP read-out; series mostly up to 57.5 µM;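 further: agonist-evoked cGMP luminescence read 20 min after hNppA addition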; further: potency means the concentration at half of the fitted maximal effect
# Atrial natriuretic peptide receptor 1 (Homo sapiens), sequence (P16066 whole entry, looked up): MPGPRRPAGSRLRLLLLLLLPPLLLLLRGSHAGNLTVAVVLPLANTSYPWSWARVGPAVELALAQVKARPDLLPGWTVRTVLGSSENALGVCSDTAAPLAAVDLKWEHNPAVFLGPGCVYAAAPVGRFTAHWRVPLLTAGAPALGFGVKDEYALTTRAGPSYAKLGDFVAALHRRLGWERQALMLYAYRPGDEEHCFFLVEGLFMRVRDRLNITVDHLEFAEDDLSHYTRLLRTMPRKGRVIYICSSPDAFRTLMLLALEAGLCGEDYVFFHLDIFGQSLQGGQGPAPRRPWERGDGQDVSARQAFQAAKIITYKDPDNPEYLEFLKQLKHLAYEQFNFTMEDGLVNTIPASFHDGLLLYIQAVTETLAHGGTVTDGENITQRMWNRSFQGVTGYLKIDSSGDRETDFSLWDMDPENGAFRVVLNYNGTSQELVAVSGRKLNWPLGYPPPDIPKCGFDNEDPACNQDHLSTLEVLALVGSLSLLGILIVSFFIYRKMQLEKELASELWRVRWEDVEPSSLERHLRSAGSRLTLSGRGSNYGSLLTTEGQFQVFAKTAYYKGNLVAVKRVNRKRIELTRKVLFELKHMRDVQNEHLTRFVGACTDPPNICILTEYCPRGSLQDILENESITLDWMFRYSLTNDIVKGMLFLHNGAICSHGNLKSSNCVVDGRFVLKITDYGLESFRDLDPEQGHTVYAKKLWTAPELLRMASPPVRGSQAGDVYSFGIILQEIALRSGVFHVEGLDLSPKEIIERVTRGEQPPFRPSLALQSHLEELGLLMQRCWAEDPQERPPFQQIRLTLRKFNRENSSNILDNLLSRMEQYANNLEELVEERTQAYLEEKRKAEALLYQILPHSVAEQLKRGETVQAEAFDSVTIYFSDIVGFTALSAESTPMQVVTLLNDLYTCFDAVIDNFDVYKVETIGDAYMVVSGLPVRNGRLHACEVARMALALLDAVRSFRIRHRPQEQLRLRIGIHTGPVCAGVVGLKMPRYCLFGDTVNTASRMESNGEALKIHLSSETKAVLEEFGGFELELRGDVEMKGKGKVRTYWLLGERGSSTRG
# Outline: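 cGMP-sensor HEK293/hNpr1 cells, 1500/well, plated overnight at 37C. 2% GloSensor reagent, 2 h RT. Compound (23 nL pin transfer) 30 min RT, baseline luminescence pre-read. 0.1 nM hNppA, 20 min RT, post-read.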
smiles,measurement,setting,value
Cc1ccc(S(=O)(=O)/C=C/C#N)cc1,Potency,[1],9.27 µM (active)
same,Potency,[2],9.27 µM (active)
same,Potency,[3],inactive
O=C(O)c1cc([N+](=O)[O-])ccc1NCCCc1ccccc1,Potency,[1],inactive
same,Potency,[2],inactive
same,Potency,[4],inactive
same,Potency,[3],inactive
CN(C)c1nc2c(Br)c(Br)c(Br)c(Br)c2[nH]1,Potency,[1],inactive
same,Potency,[2],inactive
C=C[C@H]1CN2CC[C@@H]1C[C@@H]2[C@@H](O)c1ccnc2ccc(OC)cc12,Potency,[5],inactive
same,Potency,[2],inactive
same,Potency,[4],inactive
CSc1ccccc1N1CCN(CCCCCC(=O)NC2CCCc3ccccc32)CC1 (stereo not drawn),Potency,[5],inactive
same,Potency,[2],inactive
NO,Potency,[5],inactive
same,Potency,[2],inactive
same,Potency,[4],inactive
C[C@@H](NC(=O)/C(C#N)=C/c1ccc(O)c(O)c1)c1ccccc1,Potency,[5],inactive
same,Potency,[2],inactive
O=c1[nH]c2cc(Cl)c(Cl)cc2[nH]c1=O,Potency,[1],inactive
same,Potency,[2],inactive
O=C(O)CCCC[C@@H]1CCSS1,Potency,[5],inactive
same,Potency,[2],inactive
same,Potency,[4],inactive
CCOC(=O)N1CCN(/[N+]([O-])=N/Oc2ccc([N+](=O)[O-])cc2[N+](=O)[O-])CC1,Potency,[1],5.21 µM (active)
same,Potency,[2],10.4 µM (active)
same,Potency,[4],inactive
same,Potency,[3],inactive
CC(=O)/C=C1\C(=O)N(C)c2ccccc21,Potency,[1],9.27 µM (active)
same,Potency,[2],14.7 µM (active)
same,Potency,[3],inactive
O=C(O)[C@@H]1C[C@@H](C(=O)O)N1,Potency,[1],inactive
same,Potency,[2],inactive
Nc1nc(Cl)nc2c1ncn2[C@@H]1O[C@H](COP(=O)(O)OP(=O)(O)OP(=O)(O)O)[C@@H](O)[C@H]1O,Potency,[1],inactive
same,Potency,[2],inactive
same,Potency,[4],inactive
same,Potency,[3],inactive
Nc1nc(Cl)nc2c1ncn2[C@@H]1O[C@H](CO)[C@@H](O)[C@H]1O,Potency,[1],inactive
same,Potency,[2],inactive
same,Potency,[4],inactive
same,Potency,[3],inactive
O=C(Nc1cccc(C(=O)Nc2ccc(S(=O)(=O)O)c3cc(S(=O)(=O)O)cc(S(=O)(=O)O)c23)c1)Nc1cccc(C(=O)Nc2ccc(S(=O)(=O)O)c3cc(S(=O)(=O)O)cc(S(=O)(=O)O)c23)c1,Potency,[1],inactive
same,Potency,[2],inactive
same,Potency,[4],inactive
same,Potency,[3],inactive
COc1ccccc1N1CCN(CCCCNS(=O)(=O)c2cccc3c(N(C)C)cccc23)CC1,Potency,[5],inactive
same,Potency,[2],inactive
Cc1ccc(C(=O)O[C@H](C(=O)O)[C@@H](OC(=O)c2ccc(C)cc2)C(=O)O)cc1 (tested in a mixture with another compound),Potency,[1],inactive
same,Potency,[2],inactive
N[C@@H](CC(=O)O)C(=O)O,Potency,[5],inactive
same,Potency,[2],inactive
same,Potency,[4],inactive
CCCCCCCCCCCCCCCCCC(=O)NCC(COP(=O)([O-])OCC[N+](C)(C)C)OCC (stereo not drawn),Potency,[5],inactive
CCCCC#Cc1nc(NC)c2ncn([C@@H]3O[C@H](CO)[C@@H](O)[C@H]3O)c2n1,Potency,[1],inactive
same,Potency,[2],inactive
same,Potency,[4],inactive
Cc1nc2sccn2c(=O)c1CCN1CCC(=C(c2ccccc2)c2ccc(F)cc2)CC1,Potency,[1],inactive
same,Potency,[2],inactive
C#CCN1C(C)=C(C(=O)OC)C(c2cccc([N+](=O)[O-])c2)C(C(=O)OCC)=C1C (stereo not drawn),Potency,[5],inactive
CCCCCCCCc1ccc(-c2ccc(C(=O)O)cc2)cc1,Potency,[5],inactive
same,Potency,[2],inactive
same,Potency,[4],inactive
C[N+](C)(CCCCCC[N+](C)(C)CCCN1C(=O)c2cccc3cccc(c23)C1=O)CCCN1C(=O)c2cccc3cccc(c23)C1=O,Potency,[5],inactive
same,Potency,[2],inactive
O=C1C(SCCO)=C(SCCO)C(=O)c2ccccc21,Potency,[1],2.07 µM (active)
same,Potency,[5],5.36 µM (active)
same,Potency,[2],2.93 µM (active)
same,Potency,[3],inactive
OC[C@H]1O[C@@H](n2cnc3c(Nc4ccccc4)ncnc32)[C@H](O)[C@@H]1O,Potency,[5],inactive
same,Potency,[2],inactive
COc1cc(C(O)CO)ccc1OS(=O)(=O)O (stereo not drawn),Potency,[1],inactive
same,Potency,[2],inactive
same,Potency,[4],inactive
same,Potency,[3],inactive
O=[N+]([O-])c1ccc2c(c1)S(=O)(=O)C=C2,Potency,[1],9.27 µM (active)
same,Potency,[5],10.7 µM (active)
same,Potency,[2],5.85 µM (active)
same,Potency,[3],inactive
O=C(c1ccc(Cl)cc1)N1CCN(c2ccc([N+](=O)[O-])c3ncccc23)CC1,Potency,[4],inactive
same,Potency,[3],inactive
CN[C@H](CC(C)C)C(=O)N[C@H]1C(=O)N[C@@H](CC(N)=O)C(=O)N[C@H]2C(=O)N[C@H]3C(=O)N[C@H](C(=O)N[C@H](C(=O)O)c4cc(O)cc(O)c4-c4cc3ccc4O)[C@H](O)c3ccc(c(Cl)c3)Oc3cc2cc(c3O[C@@H]2O[C@H](CO)[C@@H](O)[C@H](O)[C@H]2O[C@H]2C[C@](C)(N)[C@H](O)[C@H](C)O2)Oc2ccc(cc2Cl)[C@H]1O,Potency,[4],inactive
same,Potency,[3],inactive
NS(=O)(=O)C#Cc1ccccc1,Potency,[3],inactive
NC[C@H]1O[C@@H](n2cnc3c(N)ncnc32)[C@H](O)[C@@H]1O,Potency,[4],inactive
same,Potency,[3],inactive
COc1cc(OC)cc(-c2cc3cnc(N)nc3nc2NC(=O)NC(C)(C)C)c1,Potency,[4],inactive
same,Potency,[3],inactive
CC(C)c1cccc(C(C)C)c1N1C(=O)c2ccc(O)cc2C1=O,Potency,[4],inactive
same,Potency,[3],inactive
N[C@H](CCCP(=O)(O)O)C(=O)O,Potency,[4],inactive
same,Potency,[3],inactive
Cc1cc2c(cc1Cl)N(C(=O)Nc1ccc(Oc3cccnc3C)nc1)CC2,Potency,[3],inactive
O=C(NOCC1CC1)c1cc(Br)c(F)c(F)c1Nc1ccc(I)cc1Cl,Potency,[4],inactive
same,Potency,[3],inactive
COCCOc1cc2ncnc(Cl)c2cc1OCCOC,Potency,[4],inactive
same,Potency,[3],inactive
O=C1NCc2c1c1c3ccccc3[nH]c1c1[nH]c3ccccc3c21,Potency,[4],inactive
same,Potency,[3],inactive
S=C(S)OC1CC2CC1C1CCCC21 (stereo not drawn),Potency,[4],inactive
same,Potency,[3],inactive
O=C(CCSCc1ccco1)NNC(=O)N1Cc2ccccc2Oc2ccc(Cl)cc21,Potency,[4],inactive
same,Potency,[3],inactive
COc1ccccc1CNCCCCCCNCCCCCCCCNCCCCCCNCc1ccccc1OC,Potency,[4],inactive
same,Potency,[3],inactive
Cc1cn([C@H]2CC(N=[N+]=[N-])[C@@H](CO)O2)c(=O)[nH]c1=O (stereo partly drawn),Potency,[4],inactive
same,Potency,[3],inactive
COc1ccc(-c2cc(=O)c3c(O)c(OC)c(OC)cc3o2)cc1O,Potency,[4],inactive
same,Potency,[3],inactive
O=C1NC(O)=NC1(c1ccccc1)c1ccccc1,Potency,[4],inactive
same,Potency,[3],inactive
Nc1nc2c(ncn2[C@@H]2O[C@H](CO)[C@@H](O)[C@@H]2O)c(=O)[nH]1,Potency,[4],inactive
same,Potency,[3],inactive
CN=c1nc(-c2ccccc2)n(-c2ccccc2)s1,Potency,[4],inactive
same,Potency,[3],inactive
Brc1cc2c(cc1[C@H]1Nc3ccccc3[C@H]3C=CC[C@H]31)OCO2,Potency,[4],inactive
same,Potency,[3],inactive
C[N+]1(C)C2CC(OC(=O)[C@H](CO)c3ccccc3)CC1C1OC12 (stereo partly drawn),Potency,[4],inactive
same,Potency,[3],inactive
COc1ccc(C(=O)/C(Cc2cc(OC)c(OC)c(OC)c2)=C(\C(=O)O)c2ccc3c(c2)OCO3)cc1,Potency,[3],inactive
CS(=O)(=O)c1ccc(-n2nc(C(F)(F)F)cc2-c2ccc(F)cc2)cc1,Potency,[4],inactive
same,Potency,[3],inactive
Nc1ccn([C@H]2O[C@H](CO)[C@@H](O)C2(F)F)c(=O)n1,Potency,[3],inactive
COc1ccc(NC(=O)/C=C/c2ccc(Cl)cc2)cc1,Potency,[4],inactive
same,Potency,[3],inactive
Cn1c(=O)c(-c2c(Cl)cccc2Cl)cc2cnc(Nc3ccc(N4CCOCC4)cc3)nc21,Potency,[3],inactive
CO[C@H]1O[C@@H]2O[C@]3(C)CC[C@@H]4[C@@H](C)CC[C@H]([C@H]1C)[C@]24OO3,Potency,[4],inactive
same,Potency,[3],inactive
CCCC(CCC)C(=O)OC1CC2CCC(C1)[N+]2(C)C (stereo not drawn),Potency,[4],inactive
same,Potency,[3],inactive
COCCOc1cc2nc[nH]c(=O)c2cc1OCCOC,Potency,[4],inactive
same,Potency,[3],inactive
COc1ccccc1CN[C@@H]1CCCN[C@@H]1c1ccccc1,Potency,[4],inactive
same,Potency,[3],inactive
CCCCCCCCCCCCCCCCCCN(CCCCCCCCCCCCCCCCCC)CCCN(CCO)CCO,Potency,[4],inactive
same,Potency,[3],inactive
CC[C@H]1OC(=O)[C@H](C)[C@@H](O[C@H]2C[C@@](C)(OC)[C@@H](O)[C@H](C)O2)[C@H](C)[C@@H](O[C@@H]2O[C@H](C)C[C@H](NC)[C@H]2O)[C@](C)(O)C[C@@H](C)CN(C)[C@H](C)[C@@H](O)[C@]1(C)O,Potency,[4],inactive
same,Potency,[3],inactive
S=c1[nH]c(-c2ccccc2)cn1-c1ccccc1,Potency,[4],inactive
same,Potency,[3],inactive
Fc1ccc2[nH]c(CN3CCN(c4ccccn4)CC3)cc2c1,Potency,[4],inactive
same,Potency,[3],inactive
CC(C)(NS(=O)(=O)c1ccc(Oc2ccc(F)cc2)cc1)C(=O)NO,Potency,[4],inactive
same,Potency,[3],inactive
CC[C@H]1OC(=O)[C@H](C)C(O[C@H]2C[C@@](C)(OC)[C@@H](O)[C@H](C)O2)[C@H](C)[C@@H](OC2O[C@H](C)C[C@H](N(C)C)[C@H]2O)[C@](C)(O)C[C@@H](C)CN(C)[C@H](C)[C@@H](O)[C@]1(C)O (stereo partly drawn),Potency,[4],inactive
same,Potency,[3],inactive
NS(=O)(=O)c1ccc(-n2nc(C(F)(F)F)cc2-c2ccc(Cl)cc2)cc1,Potency,[4],inactive
same,Potency,[3],inactive
COc1ccc(/C=C2\COc3ccc(C)cc3C2=O)cc1O,Potency,[3],inactive
